Assay results as given in PubChem BioAssay (EPA / NIEHS).
The source made the active and inactive calls. How the source made its calls: active means hit-call score of the fitted dose curve at least 0.9, where 1 is the maximum; inactive means score below 0.9.

read-out: flavin-containing dimethylaniline monooxygenases 3 (FMO3), FMO3 (gene 2328); experiment: LTEA_HepaRG_FMO3: Life Technologies and Expression Analysis (LTEA) Assay for flavin-containing dimethylaniline monooxygenases 3 (FMO3) using HepaRG (AID 2283453); conditions: mRNA level, 48 h; actives raise or lower the signal;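 on AC50: differentiated human HepaRG liver cells in serum-free induction medium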
Outline: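 Differentiated HepaRG cells in serum-free induction medium, exposed 48 h in duplicate to 8 half-log concentrations up to 100 uM in 0.5% DMSO. FMO3 mRNA by qRT-PCR, normalized to ACTB, GAPDH, POLR2A; bidirectional fit vs DMSO.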

| Structure (SMILES) | outcome | AC50 |
| --- | --- | --- |
| COCCOCCOCCOC | inactive | – |
| O=C(NS(=O)(=O)/C=C/c1ccccc1)c1ccc(F)cc1Cl | inactive | – |
| CNCc1ccc(NC(=O)c2c[nH]c3c2C(=O)CCC3)cc1 | inactive | – |
| C1=CCCC=CCCC=CCC1 | inactive | – |
| CC[C@H]1OC(=O)[C@H](C)[C@@H](O[C@H]2C[C@@](C)(OC)[C@@H](O)[C@H](C)O2)[C@H](C)[C@@H](O[C@@H]2O[C@H](C)C[C@H](N(C)C)[C@H]2O)[C@](C)(O)C[C@@H](C)C(=O)[C@H](C)[C@@H](O)[C@]1(C)O | inactive | – |
| Cn1c(=O)c2c(ncn2C)n(C)c1=O | inactive | – |
| CC(O)CN(CCN(CC(C)O)CC(C)O)CC(C)O (centres undefined) | inactive | – |
| CC(=O)OCCC(C)C | inactive | – |
| CC(C)=CCC/C(C)=C/CO | inactive | – |
| CC1(C)C(=O)N(Br)C(=O)N1Br | inactive | – |
| CCOC(=O)CC(CC(=O)OCC)(OC(C)=O)C(=O)OCC | inactive | – |
| O=C1CCC(N2C(=O)c3ccccc3C2=O)C(=O)N1 (centres undefined) | inactive | – |
| CCCCC(CC)COC(=O)c1ccc(C(=O)OCC(CC)CCCC)cc1 (centres undefined) | inactive | – |
| CCNc1ccccc1 | inactive | – |
| O=c1n(CC2CO2)c(=O)n(CC2CO2)c(=O)n1CC1CO1 (centres undefined) | inactive | – |
| CCn1nc(Cc2ccccc2)cc1C1CCN(C[C@H]2C[C@H](N(C)[C@@H](C(=O)O)C(C)C)C[C@@H]2c2cccc(F)c2)CC1 | – | 50 µM (active) |
| CCCN(C1CCN(C(=O)C2CCNCC2)CC1)[C@@H]1CCc2ccc(OC)cc2C1 | – | 57.5 µM (active) |
| O=C(O)c1cc(N=Nc2ccc(S(=O)(=O)Nc3ccccn3)cc2)ccc1O | inactive | – |
| C1N2CN3CN1CN(C2)C3 | inactive | – |
| CC(C)=CCC/C(C)=C\CO | inactive | – |
| Clc1nc(Cl)c(Cl)c(Cl)c1Cl | inactive | – |
| CCCCC(CC)COC(=O)CCCCCCCCC(=O)OCC(CC)CCCC (centres undefined) | inactive | – |
| Cn1cnc([N+](=O)[O-])c1Sc1ncnc2nc[nH]c12 | – | 17.5 µM (active) |
| O=C(O)c1cccc(Oc2ccccc2)c1 | inactive | – |
| CC/C(=C\C(=N/O)C(N)=O)C(C)[N+](=O)[O-] (centres undefined) | inactive | – |
| Cc1ccc(C)c(O)c1 | inactive | – |
| O=C(O)CCN(C1(C(=O)NO)CCCC1)S(=O)(=O)c1ccc(Oc2ccc(F)cc2)cc1 | inactive | – |
| O=C(CCCCCCCCc1cccnc1)N1CCC(C=C(c2ccccc2)c2ccccc2)CC1 | – | 29.6 µM (active) |
| O=C1OC(=O)C2C3C=CC(C3)C12 (centres undefined) | inactive | – |
